From PubChem BioAssay
KAT2A inh: blocks human GCN5L2 histone acetyltransferase. Potency, µM (highest dose often 58.9 µM), for inactives: at the top dose activity change, negative = inhibition, most hits filed as inhibitors. AID 504327. GCN5L2 HAT assay, ThioGlo1 CoA-SH fluorescence. 390,000 compounds, 0.21% hits; note: potency is the fitted concentration of half-maximal effect; % is set by controls: 0 for no effect and ±100 for the full control effect
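Preincubate 20nM GCN5L2 with compound 15 min, RT → add 50uM ThioGlo1 + 75uM H3(1-25) + 70uM acetyl-CoA → read fluorescence 0 and 20 min. Primary qHTS; fluorescent artifacts likely.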
PI5P4Ka inh: blocks human PI5P4K alpha kinase activity | P48426 | PI5P4Kalpha enzyme, ADP-Glo luminescence, 60 min; active compounds read low | max response, % | 330,000 compounds, 1.2% hits | AID 652105; active = max response of -50% or lower; inconclusive = between -30% and -50%; inactive = -30% or higher; note: value at the top dose of about 77 µM; % is set by controls: 0 for no effect and ±100 for the full control effect
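Compounds were pin-transferred onto PI5P4Kalpha and substrate in HEPES pH 7.4 buffer with EGTA, CHAPS and 5% DMSO. ATP (5 microM final) started the reaction, which ran 60 minutes at room temperature before ADP-Glo detection.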
JMJD2A Tudor: inhibitors of human JMJD2A Tudor domain; O75164; AlphaScreen JMJD2A-Tudor / H3K4me3 peptide binding; Potency, µM (series often up to 114 µM), inactives show top-dose activity change, negative = inhibition, usual class: inhibitors; 390,000 compounds, 4.4% hits; AID 504339; note: potency is the fitted concentration of half-maximal effect; % is set by controls: 0 for no effect and ±100 for the full control effect; nearly all actives have a fitted effect of over 50% in size
HP1b chromo inh: HP1-beta chromodomain-methylated histone interaction inhibition; P83916; AlphaScreen HP1-beta / biotin-H3K9me3 peptide binding; Potency, µM (doses to about 114 µM), for inactives: at the top dose activity change, negative = inhibition, hits mostly inhibitors; 390,000 compounds, 0.56% hits; AID 540317; note: potency is the fitted concentration of half-maximal effect; nearly all actives have a fitted effect of over 70% in size
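Compound inhibition of the preformed complex between 50 nM HP1-beta and 50 nM biotinylated H3K9me3 peptide was read by AlphaScreen. Buffer was PBS pH 7.4 with 0.01% Tween-20. Incubations ran 30 min at room temperature, with 10 ug/mL donor/acceptor beads.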
BAZ2B inh: BAZ2B (human) inhibition | AID 504333 | 360,000 compounds, 4.4% hits | Q9UIF8 | AlphaScreen BAZ2B-H3K14Ac peptide displacement | Potency, µM (highest dose often 114 µM), for the others: at the highest dose activity change, negative = inhibition, usual class: inhibitors; note: potency is the fitted concentration of half-maximal effect; % is set by controls: 0 for no effect and ±100 for the full control effect; nearly all actives have a fitted effect of over 60% in size
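BAZ2B (50 nM) with biotin-H3(5-23)K14Ac peptide (50 nM) in PBS pH 7.4, 0.01% Tween-20, preformed 30 min, then compound 30 min at room temperature; top concentration 110uM. AlphaScreen streptavidin donor/nickel chelate acceptor beads (10 ug/mL final), 20 min dark, signal read.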
PLK1 PBD block: PLK1 (human) polo-box domain binding inhibition; P53350; Plk1 PBD binding of FITC phosphopeptide, fluorescence polarization; Potency, µM, without a hit: max response, negative = inhibition, most hits filed as inhibitors; 360,000 compounds, 2.8% hits; AID 720504; note: potency is the fitted concentration of half-maximal effect; series mostly up to about 57 µM; % is set by controls: 0 for no effect and ±100 for the full control effect; nearly all actives have a fitted effect of over 65% in size
Numbers without * were called inactive; ? = inconclusive; · = no result given; [ ] = remark or other dose. In the library only some 7% were active in any assay of this set; here they are far more common. Unless noted, calls come from the whole dose curve; as a rule, active = well fitted curve in the direction sought with a large enough effect; inconclusive = small, poorly fitted or top-dose-only effect, or another doubt; inactive = no such curve, though single readings can be large; an effect the other way counts as inactive or inconclusive.

SMILES	KAT2A inh	PI5P4Ka inh	JMJD2A Tudor	HP1b chromo inh	BAZ2B inh	PLK1 PBD block
Cc1cn([C@H]2C[C@H](O)[C@@H](CNCc3cnc(N4CCOCC4)nc3)O2)c(=O)[nH]c1=O	·	5.6	·	·	·	-9.2%
CCc1ccc(NC(=O)C2CCCN(S(C)(=O)=O)C2)cc1 (stereo not drawn)	-9.1%	-9.8	-9.8%[11.4 µM]	5.6%	-11.2%	21.2µM*
Cc1ccccc1S(=O)(=O)N1[C@@H](c2ccccc2)C(C(=O)O)=CC[C@H]1c1ccc(Cl)cc1	-16.6%	-0.4	-10.6%	46.3%	6.3%	?
O=C(/C=C\c1ccc(-c2ccccc2)o1)c1ccccc1	-0.1%	-0.8	-31.5%	?	31.6µM*	-3.1%
Cc1c(P(=O)(c2ccccc2)c2ccccc2)c2ccccc2n1C	·	·	22.4µM*	·	·	·
Cc1cccc(C)c1C(OCCN(C)C)C1CCCCC1 (stereo not drawn)	3.0%	-21.2	14.1µM*	?	?	-4.6%
O=C(NC(=S)Nc1ccccc1N1CCOCC1)c1sc2ccccc2c1Cl	-1.1%	8.2	-28.9%	-7.2%	-6.6%	-5.6%
C/C(O)=C(\N=Nc1cc(C)ccc1O)C(N)=O	-5.7%	-5.6	-27.1%[11.4 µM]	?	?	29.9µM*
CCCCn1cnc2cc(NCc3ccncc3)ccc21	?	·	?	8.2%	-10.6%	2.2%
S=c1[nH]nc(-c2cccnc2)n1/N=C/C=C/c1ccco1	?	-20.8	20µM*	35.2%	44.7µM*	-2.6%
CN(C)c1ccc(NS(=O)(=O)c2ccc(-c3csnn3)cc2)cc1	1.4%	-7.4	50.1µM*	?	56.2µM*	-12.3%
Oc1ccc(-c2csc(-c3cccnc3)n2)cc1O	-14.7%	-16.2	7.08µM*	79.4µM*	44.7µM*	-15.6%
COc1ccc(-c2cc3ccccc3n2CC(O)CNCCO)cc1 (stereo not drawn)	0.5%	-3.9	5.01µM*	?	50.1µM*	-4.0%
CCOc1ccc(OCCOCCNCCOC)cc1	1.2%	3.3	10µM*	6.2%	-31.8%	5.2%
O=C(COC(=O)c1cc(S(=O)(=O)N2CCOCC2)ccc1Cl)NCc1ccco1	-6.5%	-3.7	-9.6%	32.8%	-1.0%	0.0%
O=c1c2cc(NC(=S)NCc3cccnc3)ccc2nc2n1CCCCC2	-12.7%	-1.9	-9.7%	52.4%	24.1%	-2.2%
COC(=O)c1cccc(CN2C(=O)C(C)Oc3ccc(C)cc32)c1 (stereo not drawn)	·	-1.3	·	·	·	-6.2%
COc1cc(/C=C/C(=O)OCC(=O)NCc2ccccc2OC)ccc1O	-5.8%	1.1	-7.6%	15.6%	-0.2%	-12.5%
Cc1coc2c(C)c3oc(=O)c(CCC(=O)NCCC(=O)O)c(C)c3cc12	?	-1.2	?	4.7%	50.1µM*	-11.1%
CN(C)CC(C)(C)CNS(=O)(=O)c1cccc(Cl)c1Cl	-3.0%	2.0	50.1µM*	26.3%	11.4%	-9.8%
O=C(NNc1cccc(Cl)n1)c1ccc(Cl)cc1Cl	?	-1.0	5.3%	46.6%	8.5%	-1.0%
Cc1ccc(S(=O)(=O)NCC(=O)NCC(=O)N2CCN(c3ncccn3)CC2)cc1C	-16.0%	1.7	-2.8%	0.4%	20.3%	-15.9%
CCCn1c(SCC(=O)c2ccc(CC)cc2)n[nH]c1=O	-6.5%	1.8	-5.6%	41.7%	4.0%	8.44µM*
Cn1nc(C(C)(C)C)cc1N1C(=O)CCC1(C)C(=O)NC1CCCCC1 (stereo not drawn)	·	6.6	·	·	·	-6.1%
COc1ccc(N2CCC(CNC(=S)Nc3cc(C)cc(C)c3)C2)cc1 (stereo not drawn)	-24.9%	3.6	20µM*	15.8µM*	3.16µM*	-15.3%
CCn1c(SCC(=O)N/N=C/C=C\c2ccco2)nc2ccccc21	-2.9%	-21.7	?	-11.1%	44.7µM*	-18.5%
FC(F)(F)c1ccc(-n2cnc3ccccc32)nc1	-1.4%	8.7	1.0%	38.6%	9.2%	-7.8%
Clc1ccc(OCCCNCc2ccccc2)c(Br)c1	-2.7%	·	10µM*	-22.0%	?	-3.8%
